Results from PubChem BioAssay AID1159580 (chemical genetic matrix, 2015).
In all, about 5,500 compounds went through this assay and about 2,000 (36%) were called active. About 18% were inconclusive and are not listed. No stated cut-off is given here; in the data, active means normalized growth mostly below about 0.91 (no sharp cut-off); inconclusive means no clear call, values can overlap the other calls; inactive means mostly above about 0.92. This is one part of the list.

Experiment: chemical genetic growth profiling, strain panel (AID 1159580);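 further: tested at 20 µM; growth read once vehicle control cultures reached saturation at 30 °C; 1 = growth at the plate median or of vehicle wells; lower values mean less growth of the strain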
Conditions: growth OD

Measured: normalized growth

CC1O[C@@H](Oc2c(-c3ccc(O)c(O)c3)oc3cc(O)cc(O)c3c2=O)[C@H](O)[C@H](O)[C@H]1O (some centres not stated)
inactive: S. cerevisiae deletion strains, locus YJR075W, strain HOC1, active compounds read low 0.996 | S. cerevisiae deletion strains, locus YKL009W, strain mrt4, active compounds read low 1.11 | S. cerevisiae deletion strains, locus YKL068W, active compounds read low 0.972 | S. cerevisiae deletion strains, locus YKL085W, strain MDH1 (second series), active compounds read low 1.03 | S. cerevisiae deletion strains, locus YKL085W, strain MDH1, active compounds read low 1.03 | S. cerevisiae deletion strains, locus YKL160W, strain elf1, active compounds read low 0.994 | S. cerevisiae deletion strains, locus YKL190W, strain CNB1, active compounds read low 0.998 | S. cerevisiae deletion strains, locus YKR001C, strain vps1, active compounds read low 0.989 | S. cerevisiae deletion strains, locus YKR026C, strain gcn3, active compounds read low 0.983 | S. cerevisiae deletion strains, locus YKR091W, strain srl3, active compounds read low 0.993 | S. cerevisiae deletion strains, locus YLL001W, strain dnm1, active compounds read low 0.986 | S. cerevisiae deletion strains, locus YLL026W, active compounds read low 0.996 | S. cerevisiae deletion strains, locus YLL041C, strain sdh2, active compounds read low 0.997 | S. cerevisiae deletion strains, locus YLR027C, strain aat2, active compounds read low 0.98 | S. cerevisiae deletion strains, locus YLR039C, strain RIC1, active compounds read low 0.974 | S. cerevisiae deletion strains, locus YLR058C, strain SHM2, active compounds read low 0.999 | S. cerevisiae deletion strains, locus YLR102C, strain apc9, active compounds read low 0.984 | S. cerevisiae deletion strains, locus YLR113W, strain HOG1, active compounds read low 0.958 | S. cerevisiae deletion strains, locus YLR221C, strain rsa3, active compounds read low 0.989 | S. cerevisiae deletion strains, locus YLR258W, strain gsy2, active compounds read low 1 | S. cerevisiae deletion strains, locus YLR262C, strain YPT6 (second series), active compounds read low 1.01 | S. cerevisiae deletion strains, locus YLR262C, strain YPT6, active compounds read low 0.992 | S. cerevisiae deletion strains, locus YLR268W, strain sec22, active compounds read low 0.948 | S. cerevisiae deletion strains, locus YLR320W, strain mms22, active compounds read low 0.991 | S. cerevisiae deletion strains, locus YLR330W, strain CHS5, active compounds read low 0.99 | S. cerevisiae deletion strains, locus YLR342W, strain FKS1 (second series), active compounds read low 1.04 | S. cerevisiae deletion strains, locus YLR342W, strain FKS1, active compounds read low 0.984 | S. cerevisiae deletion strains, locus YLR357W, strain rsc2, active compounds read low 0.969 | S. cerevisiae deletion strains, locus YLR370C, strain arc18, active compounds read low 0.989 | S. cerevisiae deletion strains, locus YLR371W, strain rom2, active compounds read low 0.992 | S. cerevisiae deletion strains, locus YLR384C, strain iki3, active compounds read low 0.994 | S. cerevisiae deletion strains, locus YLR418C, strain cdc73, active compounds read low 0.993 | S. cerevisiae deletion strains, locus YML016C, strain PPZ1, active compounds read low 1 | S. cerevisiae deletion strains, locus YML032C, strain rad52, active compounds read low 0.99 | S. cerevisiae deletion strains, locus YML120C, strain ndi1, active compounds read low 1 | S. cerevisiae deletion strains, locus YML124C, strain tub3, active compounds read low 0.985 | S. cerevisiae deletion strains, locus YMR058W, strain fet3, active compounds read low 0.99 | S. cerevisiae deletion strains, locus YMR078C, strain ctf18, active compounds read low 0.988 | S. cerevisiae deletion strains, locus YMR125W, strain sto1, active compounds read low 0.981 | S. cerevisiae deletion strains, locus YMR129W, active compounds read low 0.982 | S. cerevisiae deletion strains, locus YMR205C, strain PFK2, active compounds read low 0.986 | S. cerevisiae deletion strains, locus YMR223W, strain ubp8, active compounds read low 1.03 | S. cerevisiae deletion strains, locus YMR231W, strain pep5, active compounds read low 0.974 | S. cerevisiae deletion strains, locus YMR263W, strain SAP30, active compounds read low 0.992 | S. cerevisiae deletion strains, locus YMR307W, strain GAS1, active compounds read low 1.1 | S. cerevisiae deletion strains, locus YNL067W, strain RPL9B, active compounds read low 0.975 | S. cerevisiae deletion strains, locus YNL071W, strain lat1, active compounds read low 0.992 | S. cerevisiae deletion strains, locus YNL128W, strain TEP1, active compounds read low 0.986 | S. cerevisiae deletion strains, locus YNL153C, strain GIM3, active compounds read low 0.991 | S. cerevisiae deletion strains, locus YNL183C, strain NPR1, active compounds read low 0.919 | S. cerevisiae deletion strains, locus YNL209W, strain ssb2, active compounds read low 0.984 | S. cerevisiae deletion strains, locus YNL233W, strain BNI4, active compounds read low 0.985 | S. cerevisiae deletion strains, locus YNL248C, strain rpa49, active compounds read low 0.989 | S. cerevisiae deletion strains, locus YNL250W, strain rad50, active compounds read low 0.983 | S. cerevisiae deletion strains, locus YNL271C, strain bni1, active compounds read low 0.984 | S. cerevisiae deletion strains, locus YNL298W, strain CLA4, active compounds read low 0.991 | S. cerevisiae deletion strains, locus YNL307C, strain MCK1, active compounds read low 0.997 | S. cerevisiae deletion strains, locus YNL322C, strain KRE1 (second series), active compounds read low 0.988 | S. cerevisiae deletion strains, locus YNL322C, strain KRE1, active compounds read low 0.984 | S. cerevisiae deletion strains, locus YNR049C, strain mso1, active compounds read low 0.986 | S. cerevisiae deletion strains, locus YNR052C, strain pop2, active compounds read low 0.98 | S. cerevisiae deletion strains, locus YOL006C, strain TOP1, active compounds read low 0.955 | S. cerevisiae deletion strains, locus YOL012C, strain htz1 0.762 | S. cerevisiae deletion strains, locus YOL147C, strain pex11, active compounds read low 0.997 | S. cerevisiae deletion strains, locus YOR001W, strain rrp6, active compounds read low 0.992 | S. cerevisiae deletion strains, locus YOR061W, strain CKA2, active compounds read low 1 | S. cerevisiae deletion strains, locus YOR069W, strain VPS5, active compounds read low 1 | S. cerevisiae deletion strains, locus YOR070C, strain gyp1, active compounds read low 0.986 | S. cerevisiae deletion strains, locus YOR080W, strain dia2, active compounds read low 0.988 | S. cerevisiae deletion strains, locus YOR083W, strain WHI5, active compounds read low 0.995 | S. cerevisiae deletion strains, locus YOR106W, strain vam3, active compounds read low 1.02 | S. cerevisiae deletion strains, locus YOR136W, strain idh2, active compounds read low 0.986 | S. cerevisiae deletion strains, locus YOR144C, strain elg1, active compounds read low 0.982 | S. cerevisiae deletion strains, locus YOR184W, strain ser1, active compounds read low 1.01 | S. cerevisiae deletion strains, locus YOR231W, strain MKK1, active compounds read low 0.942 | S. cerevisiae deletion strains, locus YOR265W, strain rbl2, active compounds read low 0.992 | S. cerevisiae deletion strains, locus YOR270C, strain vph1, active compounds read low 1.03 | S. cerevisiae deletion strains, locus YOR290C, strain snf2, active compounds read low 0.995 | S. cerevisiae deletion strains, locus YOR316C, strain cot1, active compounds read low 0.983 | S. cerevisiae deletion strains, locus YPL051W, strain arl3, active compounds read low 0.983 | S. cerevisiae deletion strains, locus YPL055C, strain LGE1, active compounds read low 0.974 | S. cerevisiae deletion strains, locus YPL078C, strain atp4, active compounds read low 0.997 | S. cerevisiae deletion strains, locus YPL106C, strain sse1, active compounds read low 0.971 | S. cerevisiae deletion strains, locus YPL240C, strain hsp82, active compounds read low 1 | S. cerevisiae deletion strains, locus YPL241C, strain CIN2, active compounds read low 1 | S. cerevisiae deletion strains, locus YPL256C, strain CLN2, active compounds read low 0.927 | S. cerevisiae deletion strains, locus YPR119W, strain clb2, active compounds read low 0.996 | S. cerevisiae deletion strains, locus YPR141C, strain kar3, active compounds read low 0.975 | S. cerevisiae deletion strains, locus YPR163C, strain tif3, active compounds read low 0.986 | S. cerevisiae deletion strains, locus YPR167C, strain met16, active compounds read low 0.982 | S. cerevisiae deletion strains, strain wtn01, active compounds read low 0.982 | S. cerevisiae strains, strain wild type, active compounds read low 0.997
